The list is not random: actives were taken first. Their share in the collection is about 6.4%.
VP16 counter – Gal4-VP16 reporter inhibition counter-screen; AID 2546; Potency, µM (series often up to 53.6 µM), without a hit: at the highest dose activity, negative = inhibition, hits mostly inhibitors; 3.5% of 310,000 active; Drosophila S2 Gal4-VP16 UAS-luciferase, luminescence, 20 h;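 note: Gal4-VP16 expression switched on by copper sulfate through the metallothionein promoter; nearly all actives have a fitted effect of over 50% in size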
RORgamma inh – ROR gamma (mouse) transcription inhibition | 5.4% of 310,000 active | Drosophila S2 Gal4-RORgamma UAS-luciferase reporter, 20 h | Potency, µM (top dose mostly 53.6 µM), without a hit: at the highest dose activity change, negative = inhibition, hits mostly inhibitors | P51450 | AID 2551; note: nearly all actives have a fitted effect of over 60% in size
Target sequence (P51450 whole entry, looked up, the tested form may be a part): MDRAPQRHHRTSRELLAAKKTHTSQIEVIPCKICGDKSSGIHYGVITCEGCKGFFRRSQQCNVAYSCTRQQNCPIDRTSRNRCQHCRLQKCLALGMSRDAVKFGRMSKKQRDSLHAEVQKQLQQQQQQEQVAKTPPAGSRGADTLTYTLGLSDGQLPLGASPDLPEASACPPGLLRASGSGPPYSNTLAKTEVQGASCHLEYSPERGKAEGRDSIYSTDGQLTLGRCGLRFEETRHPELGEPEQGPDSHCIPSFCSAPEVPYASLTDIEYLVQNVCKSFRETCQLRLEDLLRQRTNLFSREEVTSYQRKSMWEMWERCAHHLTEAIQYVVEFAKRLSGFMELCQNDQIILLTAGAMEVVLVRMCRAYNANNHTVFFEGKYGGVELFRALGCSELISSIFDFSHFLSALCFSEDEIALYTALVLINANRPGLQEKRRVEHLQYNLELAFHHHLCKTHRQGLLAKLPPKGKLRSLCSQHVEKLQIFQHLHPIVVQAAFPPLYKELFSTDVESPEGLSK
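Schneider cells (Drosophila), stable Gal4 DBD–ROR gamma + UAS-luc; 1 hr cmpd preincubation; Cu2+ induction 700 uM final; 20 hr ambient; luminescence.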
KinaseGlo FLuc – blocks Kinase-Glo luciferase, a counter-screen artifact. Q27757. Kinase-Glo luciferase, ATP luminescence, 8 min. Potency, µM (doses to about 38.3 µM), for inactives: at the top dose activity change, negative = inhibition, actives largely listed as inhibitors. 0.28% of 200,000 active. AID 1379; note: nearly all actives have a fitted effect of over 60% in size
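Compounds were added to a substrate mix at pH 7.2 (50 mM imidazole, 10 uM ATP, within the enzyme's linear range), followed by Kinase-Glo detection reagent; luminescence was measured after 8 minutes at ambient temperature.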
* = called active by the depositor; ? = inconclusive; nt = no result given; [ ] = remark or other dose. Calls come from the whole dose curve; as a rule, active = well fitted curve in the direction sought with a large enough effect; inconclusive = small, poorly fitted or top-dose-only effect, or another doubt; inactive = no such curve, though single readings can be large; an effect the other way counts as inactive or inconclusive. % is set by controls: 0 for no effect and ±100 for the full control effect; potency is the fitted concentration of half-maximal effect.

SMILES	VP16 counter	RORgamma inh	KinaseGlo FLuc
CC(=O)Nc1ccc(NC(=O)COC(=O)/C(=C/c2ccccc2)n2nnnc2C)cc1	?	16µM*	nt
CC1(O)/C=C\C=C(\CO)C2CC(C)(C)C2(O)CC1 (configuration not stated)	-9%	0%	-2%
Cc1cc(C(=O)Cn2cc(C(F)(F)F)ccc2=O)c(C)n1-c1ccccc1	?	17%	1%
Cc1ccc(/C=N/Nc2ccc(F)cc2)s1	-6%	-2%	nt
CCc1ccc(NC(=O)CNCc2ccc(OC)c(OC)c2)cc1	6%	-11%	nt
O=C(CCc1ccccc1)NNC(=O)c1ccccn1	?	10µM*	8%
COCCCN=C1NN=C(c2cc(C)n(-c3ccccc3F)c2C)CS1	-28%	-2%	-3%
O=C(CSc1ccccc1)Nc1nnc(COc2ccc(Cl)cc2)s1	?	11µM*	3%
CCOc1ccc(-c2cc(C(=O)N/N=C/c3ccc(O)c(OC)c3)[nH]n2)cc1	nt	nt	-7%
CSc1ccccc1OCc1cc(C(=O)N2CCC[C@H]2C(N)=O)no1	-3%	3%	nt
COc1c2ccoc2nc2c(OC)c(OCC(OC(C)=O)C(C)(C)O)ccc12 (configuration not stated)	-5%	-11%	nt
c1cnc(N2CCN(c3ncnc4c3oc3ccccc34)CC2)nc1	0%	30%	nt
CN(Cc1ccccc1)C1CCNCC1	-16%	-7%	nt
COc1cccc(CNC(=O)COc2ccc(C(=O)c3ccccc3)cc2)c1	14%	-7%	nt
CCn1c(CSCc2ccc(Cl)cc2)nnc1SCC(=O)Nc1cccc(C(=O)O)c1	-10%	0%	nt
N=C1/C(=C/c2cccn2CCOc2ccccc2)C(=O)N=C2SC=C(c3ccccc3)N12	-5%	-1%	0%
CCCN(CCC)S(=O)(=O)c1ccc(C(=O)Nc2nnc(CSC)o2)cc1	1.3µM*	0.89µM*	7%
CC(=O)Oc1cc(OC(C)=O)c2c(=O)cc(-c3ccc(OC(C)=O)c(OC(C)=O)c3)oc2c1	35µM*	?	-15%
N#C/C(=C\c1ccc([N+](=O)[O-])o1)c1nc2ccccc2[nH]1	1.6µM*	2µM*	1%
O=C(NCCCN1CCCC1)c1ccc2c(c1)N(Cc1cccc(Cl)c1)C(=O)c1ccccc1S2=O (configuration not stated)	3%	-2%	nt
C/C(=N/NC(=O)c1ccc2nc[nH]c2c1)c1cccs1	-12%	-29%	-5%
O=C(Cc1ccccn1)Nc1ccccc1	2%	33%	2%
COc1cccc(/C=C/C(=O)c2cccc([N+](=O)[O-])c2)c1	4.5µM*	-101%	-2%
Oc1c(Cl)cc(Cl)cc1/C=N/NC(=S)NC1CC2C=CC1C2 (configuration not stated)	20µM*	4.5µM*	nt
Cc1ccc(C(=O)NCC(=O)N2CCc3ccccc3C2)cc1C	-8%	27%	nt
SMILES	VP16 counter	RORgamma inh	KinaseGlo FLuc
CCOc1cc(C2C(C#N)=C(N)OC(C)=C2C(C)=O)cc(Br)c1O (configuration not stated)	10%	-14%	-3%
O=c1c2ccccc2nc2ccc(NCc3cccs3)nn12	-2%	15%	-2%
CC1CCC(NC(=O)CN2C(=O)c3cccnc3Oc3ccc(Cl)cc32)CC1 (configuration not stated)	4%	26%	nt
COc1cccc(/C=N/NC(=O)C(c2ccncc2)N2CCOCC2)c1 (configuration not stated)	-2%	5%	nt
COc1ccc(C(O)c2nc3ccccc3s2)cc1 (configuration not stated)	3%	27%	14%
Cc1nn(C)cc1CN(C)Cc1ccc(OCC(O)CN2CCCCC2)cc1 (configuration not stated)	4%	2%	-2%
FC(F)(F)c1cc(CCN2C(=S)NC[C@@H]2c2ccccc2)cc(C(F)(F)F)c1	11µM*	5.6µM*	nt
COc1ccc(CCNc2ncnc3c2oc2ccccc23)cc1OC	1µM*	?	2%
Cc1ccc(C(=O)c2ccc([N+](=O)[O-])cc2)cc1	-8%	-25%	-2%
Cc1cc(C)cc(C(=O)Nc2cccc(NC(=O)c3ccco3)c2)c1	2%	-1%	nt
Cc1ccnc(NC(=O)Nc2ccc(F)cc2)c1	-14%	?	-9%
CCOc1ccc(C(c2c(NC(=O)c3ccccc3)sc(C)c2C)N2CCN(CCO)CC2)cc1 (configuration not stated)	?	34%	-5%
Cc1ccn2c(NC(=O)C(C)(C)Oc3ccc(Cl)cc3)c(-c3cccs3)nc2c1	5%	9%[10 µM]	2%
CN1CCN(C(=O)c2ccc3c(=O)n(-c4ccc(F)cc4)c(=S)[nH]c3c2)CC1	3%	-8%	2%
O=C(/C=C/c1ccc(F)cc1)NC(=S)N1CCN(Cc2ccccc2)CC1	7.1µM*	2.5µM*	nt
CCCC[C@@H](C=O)NC(=O)[C@H](CC(C)C)NC(=O)[C@H](CC(C)C)NC(C)=O	-14%	?	1%[39.9 µM]
Nc1ccc(Br)cc1C(=O)O	1.4µM*	2.8µM*	1%
Cc1ccc(NC(=O)c2cc(C)n(-c3ccccc3)c2C)cc1	6.3µM*	4.5µM*	-16%
Cc1cccc(N2CCN(C(=O)c3ccc(Cl)c(NC4=NC5CS(=O)(=O)CC5S4)c3)CC2C)c1 (configuration not stated)	3%	1%	nt
COc1cc(NC(=O)CSc2nnc(-c3cc(C)on3)o2)cc(OC)c1	0%	-11%	nt
Cc1cc(C)nc(N(C#N)CC(=O)c2ccccc2)n1	-12%	-36%	-23%
CCOc1ccc(NC(=O)C(=O)NCCN2CCN(S(=O)(=O)c3ccc(C)cc3)CC2)cc1	-10%	-39%	nt
O=C(Nc1ccc(F)c(F)c1)c1ccc(F)c(S(=O)(=O)N2CCOCC2)c1	?	39%	nt
Cc1cc(C)n(-c2nnc(NC(C)(C)C)nn2)n1	-4%	-7%	-21%
CCC(C)[C@H](NC(=O)C1CCN(C(=O)[C@H](Cc2ccccc2)NS(=O)(=O)c2ccc(C)cc2)CC1)C(=O)O (some centres not stated)	-3%	7%	nt
SMILES	VP16 counter	RORgamma inh	KinaseGlo FLuc
COC1=CC(=O)C(O)=C/C1=C\C=C\c1ccccc1	13µM*	-95%	-4%
COc1ccc(NC=O)c(C(=O)CCNC(C)=O)c1	-2%	0%	nt
NC(=S)Nc1ncc(C(F)(F)F)cc1Cl	?	7.1µM*	0%
CCc1nc(N[C@H](C(=O)O)C(C)C)c2oc3ccccc3c2n1	9%	-5%	nt
S=C(Nc1ccc(Cl)cc1)N1CCCC1	8%	-45%	0%
O=S(=O)(NCCN1CCOCC1)c1cccc(C(F)(F)F)c1	-7%	-2%	nt
COc1cc(O)cc(O)c1C(=O)/C=C/c1ccccc1	-11%	?	nt
Cc1ccccc1-c1nc(NC2CCNCC2)c2ccccc2n1	18%	0%	-4%
N#Cc1c(NC(=O)CSc2ncn[nH]2)sc2c1CCCC2	0.11µM*	0.32µM*	-3%
COc1cccc(CN(C)C(=O)COc2ccc(C(=O)c3ccc(Cl)cc3)cc2)c1OC	2%	-12%	nt
Oc1ccc2n[nH]nc2c1	-8%	11%	0%
Cc1cc(C)nc(N/N=C2/CCCC/C2=C\c2ccccc2)n1	10µM*	1.4µM*	3%
Cc1cc(Cl)ccc1OCCCC(=O)N/N=C/c1cccc([N+](=O)[O-])c1	-18%	11%[10 µM]	-1%
